# From the supplement of paper PMC8728848
# This excerpt belongs to a sample that is enriched for the strongest signals.
# B1: AICL (Homo sapiens), Q92478 (protein)
# chain: MMTKHKKCFIIVGVLITTNIITLIVKLTRDSQSLCPYDWIGFQNKCYYFSKEEGDWNSSKYNCSTQHADLTIIDNIEEMNFLRRYKCSSDHWIGLKMAKNRTGQWVDGATFTKSFGMRGSEGCAYLSDDGAATARCYTERKWICRKRIH
# Experiments:
# Assay in all cases: glycan array binding signal (z-score within array); higher = stronger binding
# Conditions in all cases: glycan notation: IUPAC condensed, linker removed
# [1] = molecular target: Fuc(a1-2)Gal(b1-4)[Fuc(a1-3)]GlcNAc(b1-3)Gal(b1-4)[Fuc(a1-3)]GlcNAc
# In short: (§1)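 Columns mapping to the same glycan were averaged after glycan names were converted to IUPAC-condensed notation. The data come from 3228 arrays in the Consortium for Functional Glycomics database, limited to those with an available protein sequence. Binding is reported as a within-array Z-score averaged across arrays of one protein sequence and across linkers.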
# [2] = molecular target: Fuc(a1-2)[Gal(a1-3)]Gal
# In short: as §1
# [3] = molecular target: Fuc(a1-2)[GalNAc(a1-3)]Gal(b1-4)Glc
# In short: as §1
# [4] = molecular target: Fuc(a1-3)[Gal(b1-4)]GlcNAc
# In short: as §1
# [5] = molecular target: Fuc(b1-3)GlcNAc
# In short: as §1
# [6] = molecular target: Gal(a1-3)Gal
# In short: as §1
# [7] = molecular target: Gal(b1-3)[Neu5Ac(a2-6)]GalNAc
# In short: as §1
# [8] = molecular target: Gal(b1-3)[Neu5Ac(a2-6)]GlcNAc(b1-6)Gal(b1-4)Glc
# In short: as §1
# [9] = molecular target: Gal(b1-4)GlcNAc(b1-3)Gal(b1-4)GlcNAc
# In short: as §1
# [10] = molecular target: Gal3S6S(b1-4)GlcNAc6S
# In short: as §1
# [11] = molecular target: GalNAc(b1-3)Gal(a1-4)Gal(b1-4)GlcNAc
# In short: as §1
# [12] = molecular target: GalNAc(b1-4)GlcNAc
# In short: as §1
# [13] = molecular target: Glc(b1-6)Glc
# In short: as §1
# [14] = molecular target: GlcA(b1-3)Gal
# In short: as §1
# [15] = molecular target: GlcA(b1-6)Gal
# In short: as §1
# [16] = molecular target: GlcNAc(b1-3)Gal
# In short: as §1
# [17] = molecular target: GlcNAc(b1-3)Gal(b1-4)GlcNAc(b1-3)Gal(b1-4)GlcNAc
# In short: as §1
# [18] = molecular target: Kdn(a2-3)Gal(b1-4)GlcNAc
# In short: as §1
# [19] = molecular target: Man(b1-4)GlcNAc
# In short: as §1
# [20] = molecular target: Neu5Ac(a2-3)Gal(b1-3)[Fuc(a1-4)]GlcNAc
# In short: as §1
# [21] = molecular target: Neu5Ac(a2-3)Gal(b1-4)GlcNAc(b1-3)Gal(b1-4)GlcNAc(b1-3)Gal(b1-4)GlcNAc
# In short: as §1
# [22] = molecular target: Neu5Ac(a2-3)[GalNAc(b1-4)]Gal(b1-4)GlcNAc
# In short: as §1
# [23] = molecular target: Neu5Ac(a2-8)Neu5Ac
# In short: as §1
# [24] = molecular target: Neu5Gc(a2-3)Gal(b1-3)[Fuc(a1-4)]GlcNAc
# In short: as §1
# [25] = molecular target: Neu5Gc(a2-3)Gal(b1-4)GlcNAc
# In short: as §1
# [26] = molecular target: Neu5Gc(a2-6)Gal(b1-4)GlcNAc
# In short: as §1
binder,measurement,setting,value
B1,glycan array binding signal (z-score),[1],-0.049
same,glycan array binding signal (z-score),[2],-0.508
same,glycan array binding signal (z-score),[3],-0.265
same,glycan array binding signal (z-score),[4],-0.169
same,glycan array binding signal (z-score),[5],-0.469
same,glycan array binding signal (z-score),[6],-0.224
same,glycan array binding signal (z-score),[7],-0.085
same,glycan array binding signal (z-score),[8],-0.359
same,glycan array binding signal (z-score),[9],-0.439
same,glycan array binding signal (z-score),[10],5.26
same,glycan array binding signal (z-score),[11],-0.363
same,glycan array binding signal (z-score),[12],-0.322
same,glycan array binding signal (z-score),[13],-0.395
same,glycan array binding signal (z-score),[14],5.65
same,glycan array binding signal (z-score),[15],4.6
same,glycan array binding signal (z-score),[16],-0.329
same,glycan array binding signal (z-score),[17],-0.374
same,glycan array binding signal (z-score),[18],2.06
same,glycan array binding signal (z-score),[19],-0.401
same,glycan array binding signal (z-score),[20],-0.312
same,glycan array binding signal (z-score),[21],-0.415
same,glycan array binding signal (z-score),[22],-0.3
same,glycan array binding signal (z-score),[23],0.384
same,glycan array binding signal (z-score),[24],-0.323
same,glycan array binding signal (z-score),[25],0.329
same,glycan array binding signal (z-score),[26],-0.267
